Compound activity from PubChem.
NPSR antagonist = qHTS Assay for Antagonists of the Neuropeptide S Receptor: cAMP Signal Transduction; Q6W5P4; CHO-NPSR cells, cAMP TR-FRET, antagonist mode; Potency, µM (doses to about 38.3 µM), inactives show at the highest dose activity change, negative = inhibition, actives largely listed as inhibitors; hit rate 1% among 220,000; AID 1461, 2008; note: nearly all actives have a fitted effect of over 50% in size
Tau fibril ThT = qHTS for Inhibitors of Tau Fibril Formation, Thioflavin T Binding; Microtubule-associated protein tau (Homo sapiens), P10636; hit rate 2.1% among 270,000; recombinant tau K18 P301L, heparin-induced fibrillization, ThT fluorescence; Potency, µM (doses to about 57.4 µM), for inactives: at the top dose activity, negative = inhibition, usual class: inhibitors; note: nearly all actives have a fitted effect of over 55% in size
Target sequence (P10636 561-689 P618L limits assumed): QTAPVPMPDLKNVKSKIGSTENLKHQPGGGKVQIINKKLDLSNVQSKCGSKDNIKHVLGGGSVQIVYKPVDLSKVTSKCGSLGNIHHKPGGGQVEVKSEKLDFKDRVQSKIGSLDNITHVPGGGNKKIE
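Using a mix of unlabeled (15 uM) and Alexa 594-labeled (0.24 uM) tau K18 P301L, heparin-triggered fibrillization over 6 hr at 37 C was scored by ThT fluorescence.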
HPGD inh = qHTS Assay for Inhibitors of HPGD (15-Hydroxyprostaglandin Dehydrogenase); Potency, µM, inactives show at the top dose activity change, negative = inhibition, most hits filed as inhibitors; hit rate 4.3% among 150,000; AID 894, 2007; purified HPGD, NADH fluorescence kinetic, PGE2 substrate; 15-hydroxyprostaglandin dehydrogenase [NAD(+)] (Homo sapiens), P15428; active = well fitted inhibition curve with a large enough effect, not every such curve was filed as active; inconclusive = small, poorly fitted or top-dose-only effect, or another doubt; inactive = no such curve, though single readings can be large or run the other way
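20 nM HPGD preincubated 15 min at room temperature with compound in 50 mM Tris-HCl pH 8, 0.01% Tween 20. Started with 1 mM NAD+ and 30 uM prostaglandin E2; NADH fluorescence (360/450 nm) read 5 times over 30-s intervals, last minus first.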
Tau fluor cs = Counterscreen qHTS for Inhibitors of Tau Fibril Formation, Fluorescence Polarization. tau K18 P301L (four-repeat tau fragment) Alexa594 fluorescence, heparin fibrillization. Potency, µM (top dose mostly 57.7 µM), for inactives: top-dose activity change, negative = decrease. hit rate 0.93% among 280,000. AID 1463, 2008; note: nearly all actives have a fitted effect of over 55% in size
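Human K18 P301L tau (15 uM unlabeled plus 0.24 uM Alexa 594-labeled, final) in 100 mM sodium acetate pH 7 was mixed with compound and 20 uM heparin and incubated 6 hr at 37 C.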
ALDH1A1 inh = qHTS Assay for Inhibitors of Aldehyde Dehydrogenase 1 (ALDH1A1); Aldehyde dehydrogenase 1A1 (Homo sapiens), P00352; Purified ALDH1A1, NADH fluorescence, propionaldehyde substrate; Potency, µM (titrated, usually from 75.3 µM), without a hit: top-dose activity, negative = inhibition, usual class: inhibitors; hit rate 7.3% among 220,000; AID 1030, 2008; active = well fitted inhibition curve with a large enough effect, not every such curve was filed as active; inconclusive = small, poorly fitted or top-dose-only effect, or another doubt; inactive = no such curve, though single readings can be large or run the other way;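 note: plate controls were no enzyme wells and a reference inhibitor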
Target sequence (P00352 whole entry, looked up): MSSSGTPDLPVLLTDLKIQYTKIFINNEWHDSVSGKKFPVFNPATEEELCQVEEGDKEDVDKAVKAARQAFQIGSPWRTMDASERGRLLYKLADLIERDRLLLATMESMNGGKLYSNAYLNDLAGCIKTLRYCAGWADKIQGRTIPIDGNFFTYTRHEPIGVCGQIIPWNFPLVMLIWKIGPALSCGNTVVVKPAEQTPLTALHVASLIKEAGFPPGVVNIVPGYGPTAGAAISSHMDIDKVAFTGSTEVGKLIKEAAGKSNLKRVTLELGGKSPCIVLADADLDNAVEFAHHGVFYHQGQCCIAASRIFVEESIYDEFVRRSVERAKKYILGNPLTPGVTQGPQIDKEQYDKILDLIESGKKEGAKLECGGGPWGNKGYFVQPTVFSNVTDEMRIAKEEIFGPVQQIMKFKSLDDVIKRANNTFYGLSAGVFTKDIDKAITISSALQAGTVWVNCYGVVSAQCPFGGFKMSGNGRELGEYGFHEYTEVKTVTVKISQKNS
Tau fibril FP = qHTS for Inhibitors of Tau Fibril Formation, Fluorescence Polarization; hit rate 0.39% among 280,000; K18 P301L tau heparin fibrillization, Alexa594 FP, 6 h; Potency, µM (top dose mostly 57.7 µM), without a hit: at the top dose activity, negative = inhibition, actives largely listed as inhibitors; Microtubule-associated protein tau (Homo sapiens), P10636; note: nearly all actives have a fitted effect of over 55% in size
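FP of Alexa 594-tau after heparin (20 uM) induction. Substrate: human K18 P301L, 15 uM unlabeled, 0.24 uM labeled. Buffer 100 mM sodium acetate pH 7. 6 hr, 37 C.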
The depositor's hits bear a star; ? = inconclusive; nt = no result shown; [ ] = another dose, or the depositor's remark. Most compounds without a hit are left out; they make up all but 9.5% or so of the library. Unless noted, calls come from the whole dose curve; as a rule, active = well fitted curve in the direction sought with a large enough effect; inconclusive = small, poorly fitted or top-dose-only effect, or another doubt; inactive = no such curve, though single readings can be large; an effect the other way counts as inactive or inconclusive. Unless noted, % is set by controls: 0 for no effect and ±100 for the full control effect; potency is the fitted concentration of half-maximal effect.

SMILES | NPSR antagonist | Tau fibril ThT | HPGD inh | Tau fluor cs | ALDH1A1 inh | Tau fibril FP
CCOC(=O)C1(C)/C(=N/Nc2ccc(Cl)cc2)C(=O)C(=O)N1c1ccccc1 (stereo not drawn) | -20.0%[46.1 µM] | 14.1µM* | ? | -26.9% | ? | ?
O=S(=O)(NNc1nccc(C(F)(F)F)n1)c1cccc(Cl)c1Cl | -24.3% | 22.4µM* | nt | -18.1% | nt | ?
CC(C)CC(=O)Nc1ccc2c(c1)OCO2 | 1.2% | -11.5% | nt | -8.4% | 0.4% | -1.8%
NC(=O)[C@H]1CC2(CC(c3cccc(NC(=O)COc4ccc(Cl)cc4)c3)=NO2)CN1C(=O)Cc1ccc([N+](=O)[O-])cc1 (stereo partly drawn) | 2.4% | ? | nt | -14.4% | nt | ?
CCn1ccc2c(OCC(=O)Nc3ccccc3C(F)(F)F)cccc2c1=O | nt | -14.0% | nt | -13.1% | nt | -3.4%
Nc1sccc1C(=O)c1ccc(Cl)cc1 | 5.0%[46.1 µM] | -12.5% | -15.3% | -19.9% | 3.1% | 6.7%
COCC(C)NC(C(=O)Nc1ccc(C)c(Cl)c1)c1ccccc1 (stereo not drawn) | -21.6%[46.1 µM] | -4.3% | -11.2% | -14.3% | ? | 1.0%
CCOc1ccc(-c2[nH]nc3c2C(c2ccc(O)cc2)C(C#N)=C(N)O3)cc1 (stereo not drawn) | -27.4%[46.1 µM] | -9.6% | -29.0% | -16.4% | 17.8µM* | -11.1%
N#CCCN(C1CCCCC1)S(=O)(=O)CCOc1ccccc1 | -6.8%[46.1 µM] | 2.9% | -3.5% | -5.8% | 8.91µM* | -3.2%
O=S(=O)(CCSc1nc2ccccc2o1)Cc1ccccc1 | -2.0%[46.1 µM] | -0.4% | -13.7% | -11.0% | 20µM* | -5.7%
CCc1nnc(NS(=O)(=O)c2ccc(N=Cc3c(C)[nH]n(-c4ccc(C)c(C)c4)c3=O)cc2)s1 | -33.3% | -6.5% | 15.8µM* | -5.7% | 11.2µM* | 10.7%
Cc1nc(-n2ncc(C#N)c2N)c2c3c(sc2n1)CCC3 | -6.9%[46.1 µM] | -7.9% | -19.4% | -3.9% | 9.0% | 5.0%
Cc1ccc(-c2cc3c(nn2)-c2ccccc2C3=O)cc1 | -13.2% | nt | nt | -12.8% | nt | 4.0%
CC(NC(=O)CSC1=NCCS1)c1ccccc1 (stereo not drawn) | 10.1%[46.1 µM] | -4.0% | nt | -1.2% | -0.5% | 6.7%
CCOc1ccc(N(CC)C(=O)Cn2cnc3sc(C)c(S(=O)(=O)N4CCN(c5ncccn5)CC4)c3c2=O)cc1 | nt | ? | nt | -18.8% | nt | 4.5%
COc1ccccc1N1CCN(C(=O)/C=C/c2cccc([N+](=O)[O-])c2)CC1 | 19.6% | ? | nt | -22.3% | 14.1µM* | 18.1%
COc1cc(-c2nc3ccccn3c2/N=C/c2ccc(F)cc2)ccc1O | -50.1% | ? | nt | -19.6% | ? | -11.2%
COc1ccc(/C=N/OC/C(O)=C(\C#N)c2nc3ccccc3[nH]2)cc1OC | 24.2% | ? | ? | ? | -18.5% | 5.0%
Oc1ccc(/C(Cc2ccccn2)=N\Nc2ccccc2)c(O)c1 | -41.8% | ? | nt | 11.2µM*[quencher] | 17.8µM* | 1.7%
O=C(O)CCS(=O)(=O)c1ccccc1Cl | 10.3% | -2.6% | nt | -1.4% | 9.1% | -2.0%
Cc1cccc(N2CCN(C(=O)c3cc4ccc5cccnc5c4[nH]3)CC2C)c1 (stereo not drawn) | nt | ? | nt | ? | nt | 4.2%
O/C(=C\c1ccc2ccccc2n1)c1ccc(O)cc1O | 10.7% | 1.78µM* | nt | ? | ? | 0.3%
C#CCNC(=O)C1=C[C@H](c2ccc(C(F)(F)F)cc2)[C@@H](CCCO)[C@H](OCC)O1 | 2.4% | 8.7% | nt | 0.1% | 9.8% | 7.8%
COC(=O)c1ccc(N2C(=O)CC(SCC(=O)Nc3ccc(OC)cc3)C2=O)cc1 (stereo not drawn) | 7.6% | nt | nt | nt | nt | nt
O=Cc1ccccc1OCCOc1ccccc1C=O | 19.7%[46.1 µM] | -16.5% | ? | 1.4% | 20µM* | -5.2%
SMILES | NPSR antagonist | Tau fibril ThT | HPGD inh | Tau fluor cs | ALDH1A1 inh | Tau fibril FP
COc1cc(C(c2c(C)[nH][nH]c2=O)c2c(C)[nH][nH]c2=O)ccc1OCc1ccc([N+](=O)[O-])cc1 | -11.8%[46.1 µM] | 10µM* | -6.4% | ? | -13.8% | -7.3%
Cc1cc(C)c(S(=O)(=O)Nc2ccc(-c3ccc(N4CCC(C)CC4)nn3)cc2)cc1C | nt | ? | nt | -17.9% | nt | -3.4%
N#Cc1cc(C(=O)c2cc(F)ccc2O)cn(-c2nccs2)c1=O | -11.8% | ? | 11.2µM* | -16.0% | ? | -5.5%
Cc1nc(SCC(=O)c2ccccc2)c(C#N)c(-c2ccco2)c1C(=O)NCc1ccco1 | ? | ? | -21.5% | -8.4% | 10µM* | 0.6%
O=S(=O)(c1ccc(S(=O)(=O)N(Cc2cccs2)CC2CCCO2)cc1)N1CCCCC1 (stereo not drawn) | -27.1%[46.1 µM] | -23.1% | -3.9% | -29.5% | 7.94µM* | -7.1%
CC(C)C(OC(=O)c1cccs1)C(=O)NCc1ccc2c(c1)OCO2 (stereo not drawn) | -13.7% | 0.8% | nt | 0.6% | -11.6% | 1.3%
COc1ccc(-c2cnnn2-c2ccc(NC(=O)c3ccc(S(=O)(=O)N4CCCCC4)cc3)cc2)cc1OC | 3.16µM* | 9.6% | ? | 4.5% | ? | 3.8%
COc1cc(/C=C(/C#N)c2nc(-c3cc4ccccc4oc3=O)cs2)ccc1O | nt | 4.47µM* | nt | ? | nt | 14.8%
O=C(COCc1cc(-c2ccc3c(c2)OCO3)on1)Nc1cc(Cl)ccc1O | nt | -6.5% | nt | -11.5% | nt | -1.1%
CC(C)[C@@H](CC(=O)N[C@@H]1CCNC[C@H]1C(=O)N[C@H](CC(=O)N[C@@H](CCC(=O)O)CC(=O)O)Cc1c[nH]c2ccccc12)NC(=O)C[C@H](Cc1ccccc1)NC(=O)[C@@H]1CCCC[C@H]1N | nt | -5.3% | -10.0% | -4.7% | 7.8% | -0.2%
COC(CNC(=O)c1ccc(N2CCc3ccccc32)c([N+](=O)[O-])c1)OC | -28.8% | ? | -26.4% | ? | ? | 10.7%
COc1ccc(CNC(=O)CCC2N=C3c4ccccc4N=C(SCc4cccc(F)c4)N3C2=O)cc1 (stereo not drawn) | nt | 0.1% | nt | 8.3% | nt | 14.1%
CCn1c2ccccc2c2cc(NC(=O)COC(=O)c3cccc(S(=O)(=O)NC)c3)ccc21 | 24.1% | ? | -6.7% | 10µM*[quencher] | -3.9% | 0.9%
CCC(=O)N1CCc2cc(S(=O)(=O)NCCC(=O)Nc3ccc(C)cc3C)ccc21 | nt | 0.5% | nt | -7.2% | nt | -5.1%
